Source: a collection of fitness landscapes (doi:10.1126/science.1257360)
Whole data set: some 140,000 sequences, median “enrichment ratio after two sorts for PhoP signalling” near 0, cut for the highest 2% near 11. The sample as a whole holds a higher share of the highest values than the screen did.

B1: PhoQ; a variant is named by its letters at X, in order, P23837 (parent)
chain: MKKLLRLFFPLSLRVRFLLATAAVVLVLSLAYGMVALIGYSVSFDKTTFRLLRGESNLFYTLAKWENNKLHVELPENIDKQSPTMTLIYDENGQLLWAQRDVPWLMKMIQPDWLKSNGFHEIEADVNDTSLLLSGDHSIQQQLQEVREDDDDAEMTHSVAVNVYPATSRMPKLTIVVVDTIPVELKSSYMVWSWFIYVLSANLLLVIPLLWVAAWWSLRPIEALAKEVRELEEHNRELLNPATTRELTSLVRNLNRLLKSERERYDKYRTTLTDLTHSLKTPLXXLQXXLRSLRSEKMSVSDAEPVMLEQISRISQQIGYYLHRASMRGGTLLSRELHPVAPLLDNLTSALNKVYQRKGVNISLDISPEISFVGEQNDFVEVMGNVLDNACKYCLEFVEISARQTDEHLYIVVEDDGPGIPLSKREVIFDRGQRVDTLRPGQGVGLAVAREITEQYEGKIVAGESMLGGARMEVIFGRQHSAPKDE

Variants of: B1
Assay: enrichment ratio after two sorts for PhoP signalling (ratio (wild type AVST 3.29)); higher = more functional
Settings: with PhoP (E. coli)

Q: YSQQ was tested. Which enrichment ratio did it give?
A: Its enrichment ratio is at most 0.25.

Q: Which enrichment ratio does the source give for PRCN here?
A: The enrichment ratio was at most 0.25.

Q: With RSCH as the variant, how does the enrichment ratio read?
A: Its enrichment ratio is at most 0.25.

Q: With DCRN as the variant, how does the enrichment ratio read?
A: Its enrichment ratio is at most 0.25.

Q: How did the enrichment ratio turn out when MFPC was run?
A: Its enrichment ratio is at most 0.25.

Q: With YLTE as the variant, how does the enrichment ratio read?
A: The enrichment ratio was at most 0.25.

Q: Which enrichment ratio does the source give for MATL here?
A: Its enrichment ratio is 7.59.

Q: For MMTL, which enrichment ratio is on record?
A: The enrichment ratio was 13.2.

Q: With NVTL as the variant, how does the enrichment ratio read?
A: Its enrichment ratio is at most 0.25.

Q: With TSTL as the variant, how does the enrichment ratio read?
A: Its enrichment ratio is 20.7.

Q: How did the enrichment ratio turn out when METL was run?
A: The enrichment ratio was 3.99.

Q: For WITL, which enrichment ratio is on record?
A: Its enrichment ratio is 0.966.

Q: For FVLT, which enrichment ratio is on record?
A: The enrichment ratio was at most 0.25.

Q: How did the enrichment ratio turn out when WYAY was run?
A: Its enrichment ratio is at most 0.25.

Q: How did the enrichment ratio turn out when KNFK was run?
A: Its enrichment ratio is at most 0.25.

Q: With MYGA as the variant, how does the enrichment ratio read?
A: Its enrichment ratio is at most 0.25.

Q: Which enrichment ratio does the source give for GWFA here?
A: Its enrichment ratio is at most 0.25.

Q: For RSRM, which enrichment ratio is on record?
A: Its enrichment ratio is at most 0.25.

Q: With GCLS as the variant, how does the enrichment ratio read?
A: Its enrichment ratio is 19.3.

Q: Which enrichment ratio does the source give for GCLN here?
A: Its enrichment ratio is 11.5.

Q: With KCLN as the variant, how does the enrichment ratio read?
A: Its enrichment ratio is at most 0.25.

Q: GCLA was tested. Which enrichment ratio did it give?
A: The enrichment ratio was 6.8.

Q: Which enrichment ratio does the source give for GCNL here?
A: Its enrichment ratio is at most 0.25.

Q: With GCLT as the variant, how does the enrichment ratio read?
A: The enrichment ratio was 6.49.

Q: How did the enrichment ratio turn out when VRSC was run?
A: Its enrichment ratio is at most 0.25.

Q: Which enrichment ratio does the source give for YKWM here?
A: The enrichment ratio was at most 0.25.

Q: FFSC was tested. Which enrichment ratio did it give?
A: Its enrichment ratio is at most 0.25.

Q: For NGSC, which enrichment ratio is on record?
A: The enrichment ratio was at most 0.25.

Q: For FVSC, which enrichment ratio is on record?
A: Its enrichment ratio is at most 0.25.

Q: Which enrichment ratio does the source give for QGSC here?
A: Its enrichment ratio is 12.

Q: Which enrichment ratio does the source give for GGSC here?
A: The enrichment ratio was 9.93.

Q: For TGSC, which enrichment ratio is on record?
A: The enrichment ratio was 20.2.

Q: Which enrichment ratio does the source give for FEYD here?
A: Its enrichment ratio is at most 0.25.

Q: How did the enrichment ratio turn out when FCVK was run?
A: The enrichment ratio was at most 0.25.

Q: How did the enrichment ratio turn out when ESKA was run?
A: The enrichment ratio was at most 0.25.

Q: NEVN was tested. Which enrichment ratio did it give?
A: Its enrichment ratio is at most 0.25.

Q: For VAFL, which enrichment ratio is on record?
A: Its enrichment ratio is 3.05.

Q: Which enrichment ratio does the source give for WLWC here?
A: Its enrichment ratio is at most 0.25.

Q: With QCDS as the variant, how does the enrichment ratio read?
A: The enrichment ratio was at most 0.25.

Q: With QCGD as the variant, how does the enrichment ratio read?
A: The enrichment ratio was at most 0.25.

Q: For QCNL, which enrichment ratio is on record?
A: Its enrichment ratio is at most 0.25.

Q: With QCWL as the variant, how does the enrichment ratio read?
A: Its enrichment ratio is 13.1.

Q: How did the enrichment ratio turn out when GGWL was run?
A: The enrichment ratio was at most 0.25.

Q: With QCWI as the variant, how does the enrichment ratio read?
A: Its enrichment ratio is 37.7.

Q: For VIGT, which enrichment ratio is on record?
A: Its enrichment ratio is at most 0.25.

Q: Which enrichment ratio does the source give for IMSW here?
A: Its enrichment ratio is at most 0.25.

Q: How did the enrichment ratio turn out when VRWH was run?
A: The enrichment ratio was at most 0.25.

Q: With VEWS as the variant, how does the enrichment ratio read?
A: Its enrichment ratio is 2.49.

Q: Which enrichment ratio does the source give for VEWG here?
A: The enrichment ratio was 18.1.

Q: Which enrichment ratio does the source give for VELA here?
A: Its enrichment ratio is at most 0.25.

Q: Which enrichment ratio does the source give for VLWG here?
A: The enrichment ratio was at most 0.25.

Q: Which enrichment ratio does the source give for VEWH here?
A: The enrichment ratio was 13.7.

Q: How did the enrichment ratio turn out when VLWH was run?
A: Its enrichment ratio is at most 0.25.

Q: Which enrichment ratio does the source give for VEWI here?
A: The enrichment ratio was 12.2.

Q: For VRWG, which enrichment ratio is on record?
A: The enrichment ratio was at most 0.25.

Q: For PTWI, which enrichment ratio is on record?
A: The enrichment ratio was at most 0.25.

Q: For FAIR, which enrichment ratio is on record?
A: The enrichment ratio was at most 0.25.

Q: Which enrichment ratio does the source give for IVHI here?
A: Its enrichment ratio is at most 0.25.

Q: MQLF was tested. Which enrichment ratio did it give?
A: The enrichment ratio was 2.66.

Q: For IWYQ, which enrichment ratio is on record?
A: Its enrichment ratio is at most 0.25.

Q: ATSW was tested. Which enrichment ratio did it give?
A: The enrichment ratio was 1.32.

Q: How did the enrichment ratio turn out when HLTG was run?
A: Its enrichment ratio is 1.04.

Q: How did the enrichment ratio turn out when PWLG was run?
A: Its enrichment ratio is at most 0.25.

Q: SCLG was tested. Which enrichment ratio did it give?
A: The enrichment ratio was 12.6.

Q: For KCLG, which enrichment ratio is on record?
A: The enrichment ratio was at most 0.25.

Q: How did the enrichment ratio turn out when SPLG was run?
A: Its enrichment ratio is at most 0.25.

Q: How did the enrichment ratio turn out when NALG was run?
A: The enrichment ratio was 0.397.

Q: With STLG as the variant, how does the enrichment ratio read?
A: The enrichment ratio was 14.5.

Q: Which enrichment ratio does the source give for QCLG here?
A: The enrichment ratio was 2.4.

Q: How did the enrichment ratio turn out when SALG was run?
A: Its enrichment ratio is 15.9.

Q: Which enrichment ratio does the source give for KALG here?
A: The enrichment ratio was at most 0.25.

Q: PTLG was tested. Which enrichment ratio did it give?
A: Its enrichment ratio is at most 0.25.

Q: GCLG was tested. Which enrichment ratio did it give?
A: Its enrichment ratio is 14.9.

Q: With SWLG as the variant, how does the enrichment ratio read?
A: The enrichment ratio was at most 0.25.

Q: WEVH was tested. Which enrichment ratio did it give?
A: Its enrichment ratio is at most 0.25.

Q: With HANP as the variant, how does the enrichment ratio read?
A: Its enrichment ratio is at most 0.25.

Q: For NMEQ, which enrichment ratio is on record?
A: Its enrichment ratio is at most 0.25.

Q: Which enrichment ratio does the source give for ILFS here?
A: Its enrichment ratio is at most 0.25.

Q: QRWI was tested. Which enrichment ratio did it give?
A: Its enrichment ratio is at most 0.25.

Q: How did the enrichment ratio turn out when ISPF was run?
A: Its enrichment ratio is at most 0.25.

Q: For CVQT, which enrichment ratio is on record?
A: Its enrichment ratio is at most 0.25.

Q: WQLG was tested. Which enrichment ratio did it give?
A: The enrichment ratio was at most 0.25.

Q: Which enrichment ratio does the source give for SYLG here?
A: The enrichment ratio was 9.61.

Q: For SGLG, which enrichment ratio is on record?
A: Its enrichment ratio is 15.5.

Q: Which enrichment ratio does the source give for TGLG here?
A: Its enrichment ratio is 10.1.

Q: DPLG was tested. Which enrichment ratio did it give?
A: The enrichment ratio was at most 0.25.

Q: SQLG was tested. Which enrichment ratio did it give?
A: Its enrichment ratio is 19.1.

Q: How did the enrichment ratio turn out when FDLG was run?
A: The enrichment ratio was at most 0.25.

Q: Which enrichment ratio does the source give for FQLG here?
A: The enrichment ratio was 16.7.

Q: How did the enrichment ratio turn out when NGLG was run?
A: The enrichment ratio was at most 0.25.

Q: Which enrichment ratio does the source give for KQLG here?
A: Its enrichment ratio is at most 0.25.

Q: How did the enrichment ratio turn out when TQLG was run?
A: The enrichment ratio was 16.7.

Q: EQLG was tested. Which enrichment ratio did it give?
A: Its enrichment ratio is at most 0.25.
